Assay results from PubChem BioAssay AID1159580 (chemical genetic matrix, 2015).
The campaign covered roughly 5,500 compounds. About 2,000 (36%) were called active. Another 18% or so got no clear call; they are omitted. Cut-off read from the data, not from the text of the source: active = normalized growth mostly below about 0.91 (no sharp cut-off); inconclusive = no clear call, values can overlap the other calls; inactive = mostly above about 0.92. The list shows a part of the results.

Assay: chemical genetic growth profiling, strain panel (AID 1159580);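 note: tested at 20 µM; growth read once vehicle control cultures reached saturation at 30 °C; 1 = growth at the plate median or of vehicle wells; lower values mean less growth of the strain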
Details: growth OD

Measured: normalized growth

CC(C)CCCC(C)[C@H]1CCC2C3C(=O)C=C4C[C@@H](O)CC[C@]4(C)C3CC[C@@]21C (stereo partly drawn)
inactive: S. cerevisiae deletion strains, locus YJL187C, strain SWE1, stronger effect = lower value 1 | S. cerevisiae deletion strains, locus YJR043C, strain POL32, stronger effect = lower value 1.01 | S. cerevisiae deletion strains, locus YJR066W, strain TOR1, stronger effect = lower value 0.948 | S. cerevisiae deletion strains, locus YKL009W, strain mrt4, stronger effect = lower value 1.07 | S. cerevisiae deletion strains, locus YKL068W, stronger effect = lower value 1.01 | S. cerevisiae deletion strains, locus YKL085W, strain MDH1 (second series), stronger effect = lower value 1.03 | S. cerevisiae deletion strains, locus YKL085W, strain MDH1, stronger effect = lower value 1.03 | S. cerevisiae deletion strains, locus YKL160W, strain elf1, stronger effect = lower value 0.981 | S. cerevisiae deletion strains, locus YKR001C, strain vps1, stronger effect = lower value 1.05 | S. cerevisiae deletion strains, locus YKR026C, strain gcn3, stronger effect = lower value 0.996 | S. cerevisiae deletion strains, locus YKR091W, strain srl3, stronger effect = lower value 1 | S. cerevisiae deletion strains, locus YLL001W, strain dnm1, stronger effect = lower value 0.998 | S. cerevisiae deletion strains, locus YLL026W, stronger effect = lower value 1.01 | S. cerevisiae deletion strains, locus YLL041C, strain sdh2, stronger effect = lower value 0.991 | S. cerevisiae deletion strains, locus YLR027C, strain aat2, stronger effect = lower value 0.989 | S. cerevisiae deletion strains, locus YLR039C, strain RIC1, stronger effect = lower value 1.08 | S. cerevisiae deletion strains, locus YLR058C, strain SHM2, stronger effect = lower value 1.06 | S. cerevisiae deletion strains, locus YLR102C, strain apc9, stronger effect = lower value 1.03 | S. cerevisiae deletion strains, locus YLR113W, strain HOG1, stronger effect = lower value 0.975 | S. cerevisiae deletion strains, locus YLR221C, strain rsa3, stronger effect = lower value 0.981 | S. cerevisiae deletion strains, locus YLR258W, strain gsy2, stronger effect = lower value 1.02 | S. cerevisiae deletion strains, locus YLR262C, strain YPT6 (second series), stronger effect = lower value 0.972 | S. cerevisiae deletion strains, locus YLR262C, strain YPT6, stronger effect = lower value 1.09 | S. cerevisiae deletion strains, locus YLR268W, strain sec22, stronger effect = lower value 1.07 | S. cerevisiae deletion strains, locus YLR320W, strain mms22, stronger effect = lower value 1.03 | S. cerevisiae deletion strains, locus YLR330W, strain CHS5, stronger effect = lower value 1.02 | S. cerevisiae deletion strains, locus YLR342W, strain FKS1 (second series), stronger effect = lower value 1.07 | S. cerevisiae deletion strains, locus YLR342W, strain FKS1, stronger effect = lower value 1 | S. cerevisiae deletion strains, locus YLR357W, strain rsc2, stronger effect = lower value 1.06 | S. cerevisiae deletion strains, locus YLR370C, strain arc18, stronger effect = lower value 0.984 | S. cerevisiae deletion strains, locus YLR371W, strain rom2, stronger effect = lower value 1.03 | S. cerevisiae deletion strains, locus YLR384C, strain iki3, stronger effect = lower value 0.997 | S. cerevisiae deletion strains, locus YLR418C, strain cdc73, stronger effect = lower value 1.04 | S. cerevisiae deletion strains, locus YML016C, strain PPZ1, stronger effect = lower value 1.03 | S. cerevisiae deletion strains, locus YML032C, strain rad52, stronger effect = lower value 1.02 | S. cerevisiae deletion strains, locus YML120C, strain ndi1, stronger effect = lower value 0.965 | S. cerevisiae deletion strains, locus YML124C, strain tub3, stronger effect = lower value 1.02 | S. cerevisiae deletion strains, locus YMR058W, strain fet3, stronger effect = lower value 0.992 | S. cerevisiae deletion strains, locus YMR078C, strain ctf18, stronger effect = lower value 1.05 | S. cerevisiae deletion strains, locus YMR125W, strain sto1, stronger effect = lower value 1.01 | S. cerevisiae deletion strains, locus YMR129W, stronger effect = lower value 0.989 | S. cerevisiae deletion strains, locus YMR205C, strain PFK2, stronger effect = lower value 1.05 | S. cerevisiae deletion strains, locus YMR223W, strain ubp8, stronger effect = lower value 1.02 | S. cerevisiae deletion strains, locus YMR231W, strain pep5, stronger effect = lower value 1 | S. cerevisiae deletion strains, locus YMR307W, strain GAS1, stronger effect = lower value 1.11 | S. cerevisiae deletion strains, locus YNL067W, strain RPL9B, stronger effect = lower value 1.02 | S. cerevisiae deletion strains, locus YNL071W, strain lat1, stronger effect = lower value 0.993 | S. cerevisiae deletion strains, locus YNL183C, strain NPR1, stronger effect = lower value 0.937 | S. cerevisiae deletion strains, locus YNL209W, strain ssb2, stronger effect = lower value 1 | S. cerevisiae deletion strains, locus YNL233W, strain BNI4, stronger effect = lower value 1.02 | S. cerevisiae deletion strains, locus YNL248C, strain rpa49, stronger effect = lower value 0.934 | S. cerevisiae deletion strains, locus YNL250W, strain rad50, stronger effect = lower value 1.03 | S. cerevisiae deletion strains, locus YNL271C, strain bni1, stronger effect = lower value 1.05 | S. cerevisiae deletion strains, locus YNL298W, strain CLA4, stronger effect = lower value 1.04 | S. cerevisiae deletion strains, locus YNL307C, strain MCK1, stronger effect = lower value 1.05 | S. cerevisiae deletion strains, locus YNL322C, strain KRE1 (second series), stronger effect = lower value 0.98 | S. cerevisiae deletion strains, locus YNR049C, strain mso1, stronger effect = lower value 0.996 | S. cerevisiae deletion strains, locus YNR052C, strain pop2, stronger effect = lower value 1.03 | S. cerevisiae deletion strains, locus YOL012C, strain htz1 1.19 | S. cerevisiae deletion strains, locus YOL147C, strain pex11, stronger effect = lower value 1.01 | S. cerevisiae deletion strains, locus YOR001W, strain rrp6, stronger effect = lower value 0.994 | S. cerevisiae deletion strains, locus YOR061W, strain CKA2, stronger effect = lower value 1.05 | S. cerevisiae deletion strains, locus YOR069W, strain VPS5, stronger effect = lower value 1.02 | S. cerevisiae deletion strains, locus YOR070C, strain gyp1, stronger effect = lower value 0.999 | S. cerevisiae deletion strains, locus YOR080W, strain dia2, stronger effect = lower value 1.04 | S. cerevisiae deletion strains, locus YOR083W, strain WHI5, stronger effect = lower value 0.969 | S. cerevisiae deletion strains, locus YOR106W, strain vam3, stronger effect = lower value 0.978 | S. cerevisiae deletion strains, locus YOR136W, strain idh2, stronger effect = lower value 1.04 | S. cerevisiae deletion strains, locus YOR144C, strain elg1, stronger effect = lower value 1.02 | S. cerevisiae deletion strains, locus YOR184W, strain ser1, stronger effect = lower value 1.06 | S. cerevisiae deletion strains, locus YOR231W, strain MKK1, stronger effect = lower value 1 | S. cerevisiae deletion strains, locus YOR265W, strain rbl2, stronger effect = lower value 0.996 | S. cerevisiae deletion strains, locus YOR270C, strain vph1, stronger effect = lower value 0.907 | S. cerevisiae deletion strains, locus YOR290C, strain snf2, stronger effect = lower value 1.07 | S. cerevisiae deletion strains, locus YOR316C, strain cot1, stronger effect = lower value 1.04 | S. cerevisiae deletion strains, locus YPL051W, strain arl3, stronger effect = lower value 0.981 | S. cerevisiae deletion strains, locus YPL055C, strain LGE1, stronger effect = lower value 1.05 | S. cerevisiae deletion strains, locus YPL078C, strain atp4, stronger effect = lower value 0.935 | S. cerevisiae deletion strains, locus YPL106C, strain sse1, stronger effect = lower value 1.08 | S. cerevisiae deletion strains, locus YPL240C, strain hsp82, stronger effect = lower value 0.985 | S. cerevisiae deletion strains, locus YPL241C, strain CIN2, stronger effect = lower value 1.01 | S. cerevisiae deletion strains, locus YPL256C, strain CLN2, stronger effect = lower value 0.989 | S. cerevisiae deletion strains, locus YPR119W, strain clb2, stronger effect = lower value 1.03 | S. cerevisiae deletion strains, locus YPR141C, strain kar3, stronger effect = lower value 1.03 | S. cerevisiae deletion strains, locus YPR163C, strain tif3, stronger effect = lower value 1.03 | S. cerevisiae deletion strains, locus YPR167C, strain met16, stronger effect = lower value 1.04 | S. cerevisiae deletion strains, strain wtn01, stronger effect = lower value 1.03 | S. cerevisiae strains, strain wild type, stronger effect = lower value 1.02
